# Laboratory results reported in PubChem BioAssay AID588579 (National Center for Advancing Translational Sciences (NCATS), 2011).
# Where “and” joins values, the source holds several entries; their conditions need not be identical. Identical values can stand only once. Screen size: about 400,000 compounds; about 2,200 (0.55%) were called active. Inconclusive results (about 1%) are left out. The call rests on the fitted dose curve; in most records, active means well fitted inhibition curve with a large enough effect; inconclusive means small, poorly fitted or top-dose-only effect, or another doubt; inactive means no such curve, though single readings can be large or run the other way. The full list was thinned out, with actives kept by preference.
# Biological target: DNA polymerase kappa (Homo sapiens) (UniProt Q9UBT6)
# Assay: qHTS for Inhibitors of Polymerase Kappa
# Conditions: purified Pol kappa, fluorescent DNA synthesis assay, 10 min; series mostly up to 107 µM; activity, negative = inhibition: at the top concentration
# Procedure, shortened: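 10 nM Pol kappa preincubated 15 min at room temperature with compounds, then reaction started with substrate at 50 nM final. Fluorescence read kinetically at 0 and 10 min; buffer-only wells served as negative control.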
# On the % scale 0 is the no-effect control and ±100 the full control effect; potency means the concentration at half of the fitted maximal effect.
# Chain of DNA polymerase kappa (Homo sapiens) (Q9UBT6 whole entry, looked up): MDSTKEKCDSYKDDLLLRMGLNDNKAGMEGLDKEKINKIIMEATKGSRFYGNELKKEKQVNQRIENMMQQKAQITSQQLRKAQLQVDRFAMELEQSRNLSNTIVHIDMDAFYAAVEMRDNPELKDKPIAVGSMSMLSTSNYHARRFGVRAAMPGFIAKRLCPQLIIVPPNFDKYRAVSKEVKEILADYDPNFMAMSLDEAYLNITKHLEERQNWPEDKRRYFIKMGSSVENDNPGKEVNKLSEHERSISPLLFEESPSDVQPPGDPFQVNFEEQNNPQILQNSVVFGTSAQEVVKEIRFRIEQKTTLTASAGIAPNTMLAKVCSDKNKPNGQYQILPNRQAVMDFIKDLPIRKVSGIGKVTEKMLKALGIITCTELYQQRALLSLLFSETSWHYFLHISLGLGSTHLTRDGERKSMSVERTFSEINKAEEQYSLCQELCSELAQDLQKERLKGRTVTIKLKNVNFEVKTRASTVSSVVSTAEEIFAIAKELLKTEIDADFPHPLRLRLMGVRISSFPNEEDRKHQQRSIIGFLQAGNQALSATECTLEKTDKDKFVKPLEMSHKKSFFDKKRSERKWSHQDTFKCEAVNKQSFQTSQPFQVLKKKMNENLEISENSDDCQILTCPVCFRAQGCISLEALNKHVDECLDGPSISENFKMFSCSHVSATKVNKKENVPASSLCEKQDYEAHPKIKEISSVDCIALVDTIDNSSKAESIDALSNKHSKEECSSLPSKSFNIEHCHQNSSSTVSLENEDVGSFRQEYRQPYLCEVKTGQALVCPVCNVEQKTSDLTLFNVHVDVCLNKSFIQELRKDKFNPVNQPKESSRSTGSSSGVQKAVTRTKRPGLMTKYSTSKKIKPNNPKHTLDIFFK
Molecule,"activity, negative = inhibition",Potency
CCCC[C@H]1C(=O)N(c2ccccc2)N(c2ccc(O)cc2)C1=O,-4.08% [at 19.4 µM] (inactive),–
Oc1ccc(-c2c(-c3ccccc3)nn3c(C(F)(F)F)cc(C(F)(F)F)nc23)cc1,-10.8% [at 12 µM] (inactive),–
CCOC(=O)c1ccc(-c2ccc(/C=C(\C#N)C(=O)Nc3ccc(OCC)cc3)o2)cc1,1.52% (inactive),–
N#Cc1c(N2CCCCC2)nc(N)c2c(N)nc(SCC(=O)O)cc12,–,39.8 µM (active)
CC[C@H](C)[C@H](NC(=O)[C@H](CCCNC(=N)N)NC(=O)[C@H](CCCNC(=N)N)NC(=O)[C@H](CC(C)C)NC(=O)[C@H](Cc1ccccc1)NC(=O)CNC(=O)CNC(=O)[C@@H](N)Cc1ccc(O)cc1)C(=O)N[C@@H](CCCNC(=N)N)C(=O)N1CCC[C@H]1C(=O)N[C@@H](CCCCN)C(=O)N[C@@H](CC(C)C)C(=O)N[C@@H](CCCCN)C(=O)N[C@@H](Cc1c[nH]c2ccccc12)C(=O)N[C@@H](CC(=O)O)C(=O)N[C@@H](CC(N)=O)C(=O)N[C@@H](CCC(N)=O)C(=O)O,12.6% [at 60.1 µM] (inactive),–
CC1(C)CC(=O)c2cc(C(=O)NCc3ccccc3)c(=O)[nH]c2C1,-5.36% (inactive),–
O=P(O)(O)C(O)c1ccc2ccccc2c1 (configuration not stated),8.31% [at 19.4 µM] (inactive),–
CCOc1ccc(NC(=O)Cn2c(C)ccc(C#N)c2=O)cc1,-25.3% (inactive),–
O=C1C(c2[nH]c3ccccc3c2O)=Nc2ccccc21,-10.8% [at 19.4 µM] (inactive),–
COc1ccc(NC(=O)CSc2nc3ccccc3[nH]2)cc1,12.5% (inactive),–
CN(C)c1ccc(/C=c2\[nH]c(=O)/c(=C/c3ccc(N(C)C)cc3)[nH]c2=O)cc1,-2.21% (inactive),–
CC(C)c1ccc(Cn2c(COc3ccccc3)nc3ccccc32)cc1,-6.64% (inactive),–
CN(C)CCNC(=O)c1ccc(Cl)c2cc3ccccc3nc12,–,50.1 µM (active)
O=C(O)c1ccc(/C=C2/SC(=S)N(c3cccc(C(F)(F)F)c3)C2=O)cc1,-8.36% [at 12 µM] (inactive),–
CCOc1cccc(CC(=O)N2CCc3c([nH]c4ccccc34)C2c2ccc(F)cc2)c1OCC (configuration not stated),-5.26% [at 60.1 µM] (inactive),–
COc1ccc(OC)c(NC(=O)/C=C/c2ccc(C)o2)c1,-20.5% (inactive),–
CN1CCN(/[N+]([O-])=N/Oc2ccc([N+](=O)[O-])cc2[N+](=O)[O-])CC1,-12% (inactive),–
O=c1ccn([C@@H]2O[C@H](COP(=O)(O)OP(=O)(O)OP(=O)(O)O)[C@@H](O)[C@H]2O)c(=O)[nH]1,4.9% [at 19.4 µM] (inactive),–
C[C@@H]1O[C@@H](OC[C@H]2O[C@@H](Oc3c(-c4ccc(O)cc4)oc4cc(O)cc(O)c4c3=O)[C@H](O)[C@@H](O)[C@@H]2O)[C@H](O)[C@H](O)[C@H]1O,-15.5% (inactive),–
CN1CCOC1c1ccc(C2OCCN2C)cc1 (configuration not stated),–,39.8 µM (active)
O=[N+]([O-])c1ccc(/C=C/c2ccc3cccnc3c2)cc1,-22.8% (inactive),–

Molecule,"activity, negative = inhibition",Potency
Cc1cccc(NC(=O)CSc2nc(-c3ccco3)cc(C(F)(F)F)n2)c1C,0.715% (inactive),–
C[N+]1(CC(=O)c2cccs2)CCOCC1,-7.83% (inactive),–
Cc1cc(C)c2nc(-c3cccnc3)cc(C(=O)Nc3ccc(S(=O)(=O)Nc4onc(C)c4C)cc3)c2c1,-13.6% (inactive),–
Cn1c(=O)c2ccccc2n(CC(=O)Nc2ccc3c(c2)OCCO3)c1=O,-1.46% (inactive),–
CC(C)C(NS(=O)(=O)c1ccc(-c2ccc(Br)cc2)cc1)C(=O)O (configuration not stated),8.76% [at 60.1 µM] (inactive),–
NNc1nnc(NN)c2ccccc12,2.28% [at 19.4 µM] (inactive),–
Cc1csc(-c2nc3ccccc3n2C)n1,-4.55% [at 19.4 µM] (inactive),–
CC(C)(C)OC(=O)N(Cc1ccco1)S(=O)(=O)c1ccccc1Br,-16.3% (inactive),–
Cn1cc(-c2nc3cnc(N4CCNCC4)nc3n(CCc3ccccc3)c2=O)c2ccccc21,-11.8% [at 60.1 µM] (inactive),–
COc1ccc2[nH]c3c(C)c4cc[n+](C)cc4c(C)c3c2c1,–,2.38 µM (active) and 11.2 µM (active)
Cc1ccc(/C=C/C(=O)OCC(=O)NCc2ccc(Cl)cc2)o1,-13.3% (inactive),–
Cc1c(CCO)sc[n+]1CC(=O)c1ccc2ccccc2c1,-1.46% (inactive),–
CC1C(O)CC2C(C(=O)O)=CO[C@@H](O[C@H]3OC(CO)C(O)C(O)C3O)C21 (some centres not stated),-7.49% [at 60.1 µM] (inactive),–
CS(=O)c1ccc(/C=C2\C=Cc3ccccc32)cc1 (configuration not stated),-44.2% (inactive),–
CCCCC/C=C\C/C=C\CCCCCCCCCC(=O)O,1.81% [at 19.4 µM] (inactive),–
CCN1CCN(c2ccc(/C=C/c3ccnc4ccccc34)cc2)CC1,-8.38% (inactive),–
CCOc1ccccc1C1NC(=O)NC(C)=C1C(=O)OCc1ccco1 (configuration not stated),-12.9% (inactive),–
c1ccc2c(Nc3ccncc3)nc(-c3ccoc3)nc2c1,–,28.2 µM (active)
N#Cc1ccc[n+](CC(=O)c2ccc(O)c(O)c2)c1,–,0.891 µM (active)
Cc1c(C)n(Cc2ccc(Cl)cc2)c2ccc(C(=O)N3CCN(c4ccccc4F)CC3)cc12,-26.9% (inactive),–
CC(=O)NC(=O)c1ccccc1O,-8.55% [at 19.4 µM] (inactive),–

Molecule,"activity, negative = inhibition",Potency
CN1[C@H]2CC(OC(=O)[C@@H](CO)c3ccccc3)C[C@H]1[C@H]1O[C@H]12 (some centres not stated),-3.18% [at 12 µM] (inactive),–
CC(C)[C@H](CO)Nc1nc(Nc2cc(N)cc(Cl)c2)c2ncn(C(C)C)c2n1,-6.51% [at 19.4 µM] (inactive),–
CC(C)=CCC[C@]1(C)[C@@H](CC=C(C)C)C[C@@]2(CC=C(C)C)C(=O)[C@]1(C(=O)C(C)C)C(=O)C(CC=C(C)C)=C2O,-7.28% [at 19.4 µM] (inactive),–
CCOc1ccc(CNC(=O)c2cc(-c3ccc(Cl)s3)nc3ccccc23)cc1,1.73% (inactive),–
CCCCCCCNc1ccc(/C=C/c2ccnc3ccccc23)cc1,-22.4% (inactive),–
Cc1cc(/C=N/Nc2ccc([N+](=O)[O-])cn2)c(C)n1-c1cccc(C(=O)O)c1,–,70.8 µM (active)
O=C1C[C@H]2C=CCc3cccc(c32)CN1Cc1ccccc1,11.4% (inactive),–
O=C1COc2c1ccc(O)c2O,–,25.1 µM (active)
CCN(C(=O)COC(=O)/C=C/c1nc2ccccc2s1)C1CCS(=O)(=O)C1 (configuration not stated),6.34% (inactive),–
COc1ccc(CC(N)C(=O)NC2C(O)[C@H](n3cnc4c(N(C)C)ncnc43)O[C@@H]2CO)cc1 (some centres not stated),3.17% [at 19.4 µM] (inactive),–
CC(=O)OC1C([N+]2(C)CCCCC2)C[C@H]2C3CC[C@H]4C[C@H](OC(C)=O)C([N+]5(C)CCCCC5)CC4(C)C3CCC12C (some centres not stated),-5.47% [at 19.4 µM] (inactive),–
CN(C)C(CNC(=O)CCCOc1ccccc1)c1ccco1 (configuration not stated),-16.8% (inactive),–
Nc1ccc2nc3c(=O)[nH]c(=S)[nH]c3nc2c1,–,2.24 µM (active)
Cc1cccc(C)c1NC(=O)NC1=CCCN1C,0.19% [at 19.4 µM] (inactive),–
COc1ccc2c(=O)cc(-c3ccccc3)oc2c1O,-8.18% [at 19.4 µM] (inactive),–
O=C(/C=C/c1cccc(F)c1)NC1CC1,10.9% [at 19.4 µM] (inactive),–
Clc1cccc[n+]1CCCC[n+]1ccccc1Cl,-19.6% (inactive),–
CC[C@]1([C@H]2O[C@@H]([C@@H]3O[C@](O)(CO)[C@@H](C)C[C@H]3C)C[C@H]2C)CC[C@@H]([C@]2(C)CC[C@@]3(C[C@@H](O)[C@@H](C)[C@@H]([C@H](C)[C@H](OC)[C@H](C)C(=O)O)O3)O2)O1,-5.79% [at 19.4 µM] (inactive),–
Brc1ccc(C2=NCCC(c3ccccc3)O2)cc1 (configuration not stated),-13.9% (inactive),–
CCOC(=O)Cn1c(=O)sc2cccc(Cl)c21,-6.5% [at 12 µM] (inactive),–
O=C(Nc1ccccc1C(F)(F)F)c1nc(S(=O)(=O)Cc2ccccc2F)ncc1Cl,0.105% (inactive),–

Molecule,"activity, negative = inhibition",Potency
CCOc1n[nH]c(-c2ccccc2)n1,7.58% (inactive),–
N#Cc1ccc(CN2CCCC3(CCN(C(=O)c4ccco4)CC3)C2)cc1,7.12% [at 60.1 µM] (inactive),–
O=c1cc(-c2ccc(O)cc2)oc2c(-c3cc(-c4cc(=O)c5c(O)cc(O)cc5o4)ccc3O)c(O)ccc12,–,26.7 µM (active)
O=C(COC(=O)CCC(=O)c1cccs1)NCc1ccco1,–,31.6 µM (active)
CC(C)c1ccc(Nc2nnc(SCC(=O)c3nnc(-c4ccccc4)o3)s2)cc1,–,79.4 µM (active)
CCn1ccnc1C[C@@H]1COc2ccccc2O1,-7.82% [at 19.4 µM] (inactive),–
COc1ccc(C[C@H](N)C(=O)N[C@@H]2[C@H](O)[C@H](n3cnc4c(N(C)C)ncnc43)O[C@@H]2CO)cc1,-1.14% [at 12 µM] (inactive),–
COc1ccc(OC)c([C@H](O)CNC(=O)CN)c1,-13.4% [at 19.4 µM] (inactive),–
O=C1/C(=C\c2ccc([N+](=O)[O-])cc2)CS(=O)(=O)C/C1=C/c1ccc([N+](=O)[O-])cc1,–,79.4 µM (active)
N#C/C(=C\c1ccc(O)c(O)c1)C(N)=O,–,10 µM (active)
C1=C(N2CCOCC2)/C(=C/c2nc3ccccc3[nH]2)CC1,–,79.4 µM (active)
H-EHIPA-OH,17.2% [at 60.1 µM] (inactive),–
O=C1CCC[C@@H]2C[C@@]3(C[C@@H]4CCN1[C@H]24)Nc1ccccc1NC3=NCc1ccccc1,0% (inactive),–
CN(C)c1cccc2ccccc12,5.24% (inactive),–
CCCCCCCC/C=C\CCCCCCCC(=O)OC[C@H](CO)OC(C)=O,0.528% [at 19.4 µM] (inactive),–
COc1cc2nc(C#Cc3nc4cc(OC)c(OC)cc4[nH]3)[nH]c2cc1OC,5.01% (inactive),–
C=CCn1c(=S)[nH]c2scc(-c3ccco3)c2c1=O,–,22.4 µM (active)
O=C(CSc1nc(O)c(Cc2ccccc2)c(=O)[nH]1)Nc1nc2c(s1)CCCC2,-23.8% (inactive),–
CC(=O)OCC(=O)[C@@]1(O)CCC2C3CCC4=CC(=O)CC[C@@]4(C)[C@]3(F)C(O)C[C@]21C (some centres not stated),-6.54% [at 60.1 µM] (inactive),–
